Compound activity: PubChem, The Scripps Research Institute Molecular Screening Center
M1 ag = activates human CHRM1 receptor. activation, % at 3 µM. actives 0.33% (n = 360,000). CHO-K1 hM1, Fluo-8 calcium fluorescence, agonist mode; 0% DMSO, 100% acetylcholine EC100. AID 588814. P11229;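 active = activation above the run's mean compound activation plus 3 SD, cut at about 16% in these data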;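 also: peak over basal fluorescence ratio within a 140 s kinetic read after compound addition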
Target sequence (P11229 whole entry, looked up): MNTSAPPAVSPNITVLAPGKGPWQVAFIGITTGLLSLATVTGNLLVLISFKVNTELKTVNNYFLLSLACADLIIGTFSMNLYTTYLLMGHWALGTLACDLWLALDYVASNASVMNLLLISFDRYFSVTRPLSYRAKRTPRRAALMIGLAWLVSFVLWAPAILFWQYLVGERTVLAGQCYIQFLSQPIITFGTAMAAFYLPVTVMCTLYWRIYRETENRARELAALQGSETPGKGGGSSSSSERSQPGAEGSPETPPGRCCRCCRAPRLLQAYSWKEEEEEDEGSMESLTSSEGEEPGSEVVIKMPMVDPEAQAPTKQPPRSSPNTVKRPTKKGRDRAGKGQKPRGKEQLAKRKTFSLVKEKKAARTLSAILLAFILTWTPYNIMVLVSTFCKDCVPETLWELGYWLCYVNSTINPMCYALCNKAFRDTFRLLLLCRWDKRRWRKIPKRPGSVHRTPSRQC
M1 PAM = positive allosteric modulators of human M1 muscarinic receptor; actives 0.088% (n = 360,000); P11229; CHO-K1 hM1, Fluo-8 calcium fluorescence, ACh EC20; 0% = ACh EC20, 100% = maximal ACh; activation, % at 3 µM; AID 588819; in the data active = activation above about 19%, passing the limit was not always enough
CHO-K1 Ca antag = M1 antagonist counterscreen hit in parental CHO-K1 cells. AID 602250. ATP-induced calcium, Fluo-8 fluorescence. actives 0.6% (n = 360,000). inhibition, % at 3 µM;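 active = inhibition above a per-plate cutoff, the plate's mean sample inhibition plus 3 SD, cut at about 24% in these data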
M1 ag parental = M1 agonist counterscreen hit in parental CHO-K1 cells; Fluo-8 calcium fluorescence; scaled to maximal ATP response, vehicle zero; activation, % at 3 µM; actives 0.48% (n = 360,000); in the data active = activation above about 15%;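 also: untransfected CHO-K1 host cells lacking M1 receptor as counterscreen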
CHO-K1 Ca PAM = counter-screen for M1 PAMs: effect in parental CHO-K1 cells; AID 602247; actives 0.02% (n = 360,000); activation, % at 3 µM; ATP EC20, Fluo-8 calcium fluorescence; 0% at ATP EC20, 100% at ATP max;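 active = activation above the run cutoff, the mean activation of all test compounds plus 3 SD, cut at about 40% in these data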;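 also: peak over basal fluorescence ratio in a 140 s read after ATP addition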
M1 antag = blocks human M1 muscarinic receptor | P11229 | CHO-K1 hM1, Fluo-8 calcium fluorescence, ACh EC80 antagonist | inhibition, % at 3 µM | actives 1.3% (n = 360,000);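 active = percent inhibition above its own plate's cutoff, namely the mean of that plate's compound wells plus 3 SD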;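 also: peak over basal fluorescence ratio during 140 s after agonist addition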
Large screens that a line does not name were inactive. In the library only some 2.4% were active in any assay of this set; here they are far more common.

CN1C(=O)/C(=C/c2ccc(OCc3ccc(F)cc3)cc2)N(C)C1=S	none
OC(c1cc(C(F)(F)F)nc2c(C(F)(F)F)cccc12)C1CCCCN1 (stereo not given)	none
O=C(Cc1ccccc1)Nc1cccc(-c2nnc(-c3ccco3)o2)c1	none
Cc1nc(NC(=O)CSc2ccc(-c3nc4ccccc4[nH]3)cn2)sc1C	M1 ag parental 16.0
CCOC(=O)c1ccc(NC(=S)NCCc2ccc(F)cc2)cc1	CHO-K1 Ca antag 28.1, M1 ag parental 22.7
O=[N+]([O-])c1ccc(-c2ccc(/C=N/Nc3nc(NCc4ccccc4)nc(N4CCOCC4)n3)o2)cc1	CHO-K1 Ca antag 24, M1 ag parental 18, M1 antag 26
CC(CCc1ccccc1)NC(=O)COC(=O)c1ccccc1O (stereo not given)	M1 ag parental 15.8
CC[C@H](C)Cc1cn([C@@H](CCCN=C(NC(=O)OC(C)(C)C)NC(=O)OC(C)(C)C)C(=O)NCCCCCCCCCCC(=O)N2CCN(C(=O)OC(C)(C)C)CC2)nn1	none
O=C1c2ccccc2CC1Sc1nnc(-c2ccncc2)o1 (stereo not given)	CHO-K1 Ca antag 24
O=C(CN1C(=O)NC(c2ccccc2)(c2ccccc2)C1=O)NC1CCCCC1	none
O=C(COC(=O)c1cccs1)NCC1CCCCC1	none
CN1CCN(c2ccc(C(F)(F)F)cc2NC(=O)Nc2ccccc2)CC1	M1 ag parental 21
CCn1c(C)c(C(C)=O)c(NCc2ccccc2)nc1=S	M1 antag 51
CCCN1CCc2c(sc(NC(=S)NC(=O)c3ccccc3)c2C#N)C1	M1 ag 36.9, M1 ag parental 46.0
COc1ccc(N(C)S(=O)(=O)c2cccc(C(=O)Nc3nc4ccccc4[nH]3)c2)cc1	M1 antag 34.5
Cc1ccc2sc(NC(=O)CN3C(=O)CCC3=O)nc2c1C	CHO-K1 Ca antag 29.0
Cc1ccccc1NC(=O)CSc1nn2c(=O)c(C)nnc2s1	none
Cc1nc(C(F)(F)F)ccc1C(=O)N1CCCCCC1(C)C(=O)NCC(C)C (stereo not given)	none
O=C(c1cc(C2CC2)nn1-c1ccccc1)N1CCN(c2ccccn2)CC1	M1 antag 30
COc1ccc(CN2CCCC(C(=O)c3cccc(C(F)(F)F)c3)C2)cc1O (stereo not given)	none
COC1OC2COC(c3ccccc3)OC2C(O)C1NC(=O)c1ccccc1 (stereo not given)	none
O=C(CN1CCCCCC1)Nc1ccc(Oc2ccccc2)cc1	M1 antag 42.0
Cc1ccc(C(=O)NNC(=S)NC(=O)c2ccco2)cc1	M1 ag 30.0, M1 ag parental 20.6
CC1(C(=O)NCc2cccc3ccccc23)CCN1Cc1ccc2ccccc2c1 (stereo not given)	none
COc1ccccc1C(CNC(=O)c1cccc(S(=O)(=O)Nc2ccc(C)cc2)c1)N(C)C (stereo not given)	M1 antag 99
CN(c1ccc(OCC(=O)OCC(=O)Nc2ccc(F)cc2)cc1)S(=O)(=O)c1ccc(Cl)cc1	none
CN(C)c1ccc(NC(=O)c2sc(SCC(=O)Nc3nccs3)nc2N)cc1	M1 antag 23.6
N#CC(c1cccc(Cl)c1)c1ccc2c(C(F)(F)F)cc(C(F)(F)F)nc2n1 (stereo not given)	CHO-K1 Ca antag 31
CCCN1C2CCCC1CC(NC(=S)Nc1ccc(OC)cc1)C2 (stereo not given)	none
CC(=O)Nc1cccc2c1C(=O)N(c1cccc(C)c1)C2=O	none
COc1ccc(NC(=O)C(Sc2ccccc2)c2ccccc2)c(OC)c1 (stereo not given)	CHO-K1 Ca PAM 43
CCOC(=O)N1CCN(C(=O)/C(=C/c2ccc(OC)c(OC)c2)NC(=O)c2ccccc2)CC1	none
Cc1ccc(OCCN2CCN(c3ncnc4sc(C)c(C)c34)CC2)cc1	M1 antag 17
Cc1nn2cnnc2c(C)c1Cc1ccc(Cl)cc1	none
CCCC#CCN1CCN(C23CC4CC(CC(C4)C2)C3)CC1	M1 antag 47
CCOC(=O)C1CCN(C(=O)COC(=O)/C=C/c2ccccc2)CC1	none
COc1ccc(NC(=O)CCN2CCN(S(=O)(=O)c3ccc(Cl)cc3)CC2)cc1	none
CCC1(CC)NC(=O)N(CC(=O)N2CCc3ccccc32)C1=O	none
Cc1ccc(S(=O)(=O)N2C(=O)CCC2C(=O)O/N=C(\N)c2ccccc2)cc1 (stereo not given)	M1 ag 17.8
CC12CN3CC(C)(CN(C1)C3c1ccc3c(c1)OCO3)C2O (stereo not given)	CHO-K1 Ca antag 100
C=CCn1c(C)c(C(C)=O)c(N2CCN(c3ccccc3)CC2)nc1=S	M1 antag 89
COc1ccc(OC(C)C(=O)N2CCc3ccccc3C2)cc1 (stereo not given)	CHO-K1 Ca antag 25
CC1(C(O)(C#CC[N+]2(C)CCCCC2)c2ccccc2)CCCC1 (stereo not given)	M1 antag 72
Cc1ccc(-c2csc(N3CCC(C(N)=O)CC3)n2)cc1	none
Cc1nn(CC(O)CN2c3ccccc3Sc3ccccc32)c(C)c1Br (stereo not given)	M1 ag parental 18
CCN1CCN(CCNC(=O)c2ccc3c(c2)N(Cc2ccc(F)cc2)C(=O)/C(=C/c2ccccc2)S3)CC1	none
CCn1c(=O)c([N+](=O)[O-])c(NCC2CCCO2)c2ccccc21 (stereo not given)	none
COc1cccc(NC(=O)NC(C)C2CC3CCC2C3)c1 (stereo not given)	none
O=S1(=O)N[C@@H](Cc2ccccc2)COc2cc(N3CC[C@H](O)C3)ccc21	none (no result: M1 ag, M1 PAM, M1 antag)
Cc1ccccc1/C=N/NC(=O)c1cccnc1	M1 PAM 27
Cc1c(N=Cc2nc3ccccc3[nH]2)c(=O)n(-c2ccccc2)n1C	CHO-K1 Ca antag 31.4
CCCC(=O)N(Cc1cc(=O)[nH]c2ccccc12)c1ccc(C)cc1C	none
CC(C)c1cccc(OCCN2CCCC2)c1	M1 antag 33
COCCCN(C(=O)C1=COCCO1)c1c(N)n(Cc2ccccc2)c(=O)[nH]c1=O	none
CCN(CC)S(=O)(=O)c1cccc(NC(=O)/C=C/c2ccc([N+](=O)[O-])cc2)c1	none
Cc1cc(C)c(NC(=O)CN2C(=O)NC3(CCCCC3)C2=O)c(C)c1	none
Cc1ccc2nc(SCc3nc4ccccc4c(=O)[nH]3)[nH]c2c1	CHO-K1 Ca antag 29
